High-throughput results: PubChem BioAssay, several laboratories
Anthrax LF inh2: inhibitors of Bacillus anthracis lethal factor protease; P15917; multiplex microsphere protease cleavage assay, LF; inhibition, % at 10 µM; actives 0.12% (n = 360,000); also: plate controls were buffer without enzyme for full effect and enzyme alone for no effect
MazF activator: activators of E. coli MazEF toxin-antitoxin RNase; P0AE70; FAM/BHQ RNA-DNA oligo cleavage fluorescence, 5 h; activation, % at 20 µM; actives 0.32% (n = 350,000); AID 504720; in the data active = activation above about 50%
Bead autofluor: flagged as autofluorescent in microsphere protease counterscreen; compound autofluorescence counterscreen, microsphere flow cytometry; hits give high values; fluorescence intensity (no concentration beside the values); actives 3.1% (n = 360,000); in the data active = fluorescence intensity above about 16000; inconclusive = no clear call, values can overlap the other calls
BoNT A protease: inhibitors of Botulinum neurotoxin A light chain protease; inhibition, % at 10 µM; multiplex microsphere protease substrate cleavage, flow cytometry; actives 0.17% (n = 360,000); also: plate controls were buffer without enzyme for full effect and enzyme alone for no effect
PriA SSB inh: K. pneumoniae PriA-SSBct interaction inhibition; AlphaScreen SSBct-PriA binding, biotinylated peptide; inhibition, % at 33 µM; actives 0.6% (n = 430,000); AID 1272365; in the data active = inhibition mostly above about 37%, no sharp cut-off; inactive = mostly below about 20%;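 also: plate controls were negative control peptide for no effect and reference peptide for full effect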
BoNT-F LC inh: inhibitors of Botulinum neurotoxin F light chain protease | inhibition, % at 10 µM | Multiplex microsphere protease cleavage assay, flow cytometry | actives 0.22% (n = 360,000); in the data active = inhibition above about 35%, passing the limit was not always enough; inconclusive = no clear call, values can overlap the other calls; also: plate controls were buffer without enzyme for full effect and enzyme alone for no effect
Numbers without * were called inactive. Shown are actives, neighbours in structure and some others; about 3.3% of the full set was active somewhere. Rule as the data show it, unless noted: active = inhibition above about 30%; inconclusive = no clear call, values can overlap the other calls; inactive = below that.

What do the screens show for `CCC1Oc2ccc(C)cc2N(CC(=O)NCCCN2CCCCC2CC)C1=O` (configuration not stated)?
Anthrax LF inh2: -3.6; MazF activator: 4.1; Bead autofluor: 24712*; BoNT A protease: -4.2; PriA SSB inh: -10.6; BoNT-F LC inh: -6.3

What do the screens show for `CCCC(=O)Nc1ccc(C#Cc2ccccc2)cc1`?
Anthrax LF inh2: -8.4; MazF activator: -3.8; Bead autofluor: 18787*; BoNT A protease: 3.8; PriA SSB inh: -11.4; BoNT-F LC inh: 5.3

What do the screens show for `Cc1cc(C(=O)Nc2ccccc2C(F)(F)F)no1`?
Anthrax LF inh2: -1.1; MazF activator: -6.8; Bead autofluor: 24116*; BoNT A protease: inconclusive; PriA SSB inh: -4.7; BoNT-F LC inh: -0.1

What do the screens show for `CC1CN1c1cc2c(c3c1ccn3C)C1CCC2C1` (configuration not stated)?
Anthrax LF inh2: -11.4; Bead autofluor: 5654; BoNT A protease: 0.3; BoNT-F LC inh: -13.6

Results for CCOC(=O)c1ccccc1NC(=O)CSc1nnc(Cc2cccn2C)n1-c1ccc(F)cc1 ?
Anthrax LF inh2: -5.8; MazF activator: 5.9; Bead autofluor: 23284*; BoNT A protease: 0.8; PriA SSB inh: 18.2; BoNT-F LC inh: -0.5

Results for CCOC(=O)/C(=N\Nc1ccccc1)S(=O)(=O)c1ccccc1 ?
Anthrax LF inh2: -6.8; MazF activator: 4.7; Bead autofluor: 23295*; BoNT A protease: -0.8; BoNT-F LC inh: -3.0

Results for COc1cc(C=NNS(=O)(=O)c2ccccc2)ccc1OS(=O)(=O)c1ccc(C)cc1 ?
PriA SSB inh: -12.8

Results for CC(C)Cn1nc(NC(=O)c2ccco2)c2cc3ccccc3nc21 ?
Anthrax LF inh2: 4.1; MazF activator: 5.3; Bead autofluor: 5321; BoNT A protease: 0.1; PriA SSB inh: -14.4; BoNT-F LC inh: -2.2

How did CC1=NN(c2ccccc2)C(=O)C1C(=O)c1ccc(Br)o1 (configuration not stated) do in these assays?
PriA SSB inh: -2.0

What do the screens show for `COc1ccc(-c2nnc3sc(-c4cccs4)nn23)cc1OC`?
Anthrax LF inh2: 0.0; MazF activator: 20.1; Bead autofluor: 3341; BoNT A protease: 0.1; PriA SSB inh: -5.3; BoNT-F LC inh: -4.4

Results for Cc1c(-c2ccccc2)nc(N)c(C#N)c1-c1ccco1 ?
Anthrax LF inh2: -0.5; MazF activator: -10.7; Bead autofluor: 20557*; BoNT A protease: -0.2; PriA SSB inh: -2.8; BoNT-F LC inh: -2.1

How did CCOc1ccc2ccccc2c1C(=O)N(Cc1ccsc1)Cc1ccccn1 do in these assays?
PriA SSB inh: 4.0

How did COc1cccc(CNCCSc2nnnn2C)c1OC do in these assays?
Anthrax LF inh2: -2.5; MazF activator: 0.8; Bead autofluor: 22850*; BoNT A protease: -1.7; PriA SSB inh: -10.1; BoNT-F LC inh: -5.8

What do the screens show for `Cc1cc(=O)[nH]c(SCCOc2ccc3c(c2)CCC3)n1`?
Anthrax LF inh2: -0.2; MazF activator: -0.8; Bead autofluor: 9691; BoNT A protease: 0.2; PriA SSB inh: -4.9; BoNT-F LC inh: 4.8

How did COC(=O)c1ccc(NC(=O)c2cccc(Cl)c2)o1 do in these assays?
Anthrax LF inh2: -3.1; MazF activator: 3.1; Bead autofluor: 23122*; BoNT A protease: -1.0; PriA SSB inh: -10.5; BoNT-F LC inh: -4.2

What do the screens show for `CCN(Cc1ccccc1)C(=O)C1CCN(Cc2ccc(OC)c(OC)c2OC)CC1`?
Anthrax LF inh2: 0.6; MazF activator: -1.3; Bead autofluor: 22911*; BoNT A protease: inconclusive; PriA SSB inh: -15.9; BoNT-F LC inh: -0.9

Results for COc1ccc(-c2csc(CN3CCN(C(=O)CC4CCCC4)CC3)n2)cc1 ?
PriA SSB inh: -2.0

How did CCOC(=O)c1c2c3c(cccc3[nH]c1=O)C(=O)c1ccccc1-2 do in these assays?
Anthrax LF inh2: 5.5; MazF activator: 6.0; Bead autofluor: 3588; BoNT A protease: 3.8; PriA SSB inh: -16.0; BoNT-F LC inh: 3.7

What do the screens show for `Cn1nc(C(F)(F)F)c(C(=O)Nc2cccc(Cl)c2)c1Cl`?
Anthrax LF inh2: -1.4; MazF activator: 0.5; Bead autofluor: 25124*; BoNT A protease: -3.4; PriA SSB inh: -22.3; BoNT-F LC inh: -8.8

How did COc1ccccc1NC(=O)c1cc(Cl)ccc1NC(=O)c1ccco1 do in these assays?
Anthrax LF inh2: -6.4; MazF activator: 7.2; Bead autofluor: 2849; BoNT A protease: -0.1; PriA SSB inh: -12.3; BoNT-F LC inh: -15.8

Results for COc1ccc(-c2ccc(=O)n(CCNC(=O)Nc3ccccc3Cl)n2)cc1OC ?
PriA SSB inh: -12.0

How did O=C(c1ccsc1)c1ccc(CNC(=O)C2CCC2)s1 do in these assays?
PriA SSB inh: -3.0

Results for Cc1ccc(-c2ccc(=O)n(CC(=O)Nc3cccc(C(=O)N4CCN(C)CC4)c3)n2)cc1 ?
Anthrax LF inh2: -8.6; MazF activator: -12.6; Bead autofluor: 19402*; BoNT A protease: inconclusive; PriA SSB inh: 13.3; BoNT-F LC inh: 2.1

Results for CC(=O)SCCC(=O)Nc1ccccc1 ?
Anthrax LF inh2: 2.6; MazF activator: -4.2; Bead autofluor: 17839*; BoNT A protease: inconclusive; PriA SSB inh: -12.4; BoNT-F LC inh: 17.3

What do the screens show for `N#C/C(=C\c1cn(CCOc2ccccc2)c2ccccc12)C(=O)NCc1cccs1`?
Anthrax LF inh2: 2.6; MazF activator: 59.3*; Bead autofluor: 2777; BoNT A protease: -0.3; PriA SSB inh: -6.2; BoNT-F LC inh: -2.6

How did Cc1nnc(SCC(=O)Nc2cccc(Br)c2)s1 do in these assays?
Anthrax LF inh2: -2.8; MazF activator: 3.9; Bead autofluor: 9036; BoNT A protease: -1.0; PriA SSB inh: -1.4; BoNT-F LC inh: -4.6

Results for CCc1nnc(NC(=O)C2CCCN(c3nc(C)cc(C)n3)C2)s1 (configuration not stated) ?
Anthrax LF inh2: -1.0; MazF activator: -3.6; Bead autofluor: 18689*; BoNT A protease: 2.1; PriA SSB inh: -4.2; BoNT-F LC inh: -1.2

What do the screens show for `O=C(NCc1ccc(Cl)cc1)c1ccc(Cn2cc(C(F)(F)F)ccc2=O)cc1`?
Anthrax LF inh2: -2.5; MazF activator: 0.3; Bead autofluor: 4551; BoNT A protease: -0.1; PriA SSB inh: -25.1; BoNT-F LC inh: 4.1

Results for COc1ccc(C)cc1NC(=O)CSc1nncc(=O)[nH]1 ?
PriA SSB inh: -7.0

How did CC(C)NC(=O)c1ccc(-c2cc(C(F)(F)F)ccc2Cl)o1 do in these assays?
Anthrax LF inh2: -2.4; MazF activator: -7.0; Bead autofluor: 22154*; BoNT A protease: 0.0; PriA SSB inh: -15.6; BoNT-F LC inh: -2.7

How did COc1ccc(-c2nc(C#N)c(N3CCOCC3)o2)cc1 do in these assays?
PriA SSB inh: 54.2*
